Data from PubChem BioAssay (EPA / NIEHS).
Calls of active or inactive are those of the source. How the source made its calls: active means hit-call score of the fitted dose curve at least 0.9, where 1 is the maximum; inactive means score below 0.9.

Legend:
[1] = read-out: Transforming growth factor beta 1 (TGFb1), TGFB1 (gene 7040); experiment: BSK_KF3CT_TGFb1: BioMAP Diversity Plus: KF3CT Assay for Transforming growth factor beta 1 (TGFb1) Biomarker Activity (AID 2283072); conditions: primary human keratinocytes with fibroblasts; actives raise or lower the signal
In short: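 Human keratinocyte/foreskin fibroblast co-culture; TGF-b1 measured by ELISA 24 h after dosing, fitted bidirectionally versus DMSO. Cytotoxicity checked in parallel cultures by total protein (SRB staining, 560 nm).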

[2] = read-out: C-C motif chemokine 2 (Homo sapiens) (UniProt P13500); experiment: BSK_KF3CT_MCP1: BioMAP Diversity Plus: KF3CT Assay for Monocyte Chemoattractant Protein 1 (MCP1/CCL2) Biomarker Activity (AID 2283073); conditions: primary human keratinocytes with fibroblasts; actives raise or lower the signal
In short: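 Human keratinocyte plus foreskin fibroblast primary co-culture exposed to chemical for 24 h. MCP-1 levels measured by ELISA. Bidirectional curve fitting relative to DMSO negative control as baseline.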

[3] = read-out: Matrix Metallopeptidase 9 (MMP9), MMP9 (gene 4318); experiment: BSK_KF3CT_MMP9: BioMAP Diversity Plus: KF3CT Assay for Matrix Metallopeptidase 9 (MMP9) Biomarker Activity (AID 2283074); conditions: primary human keratinocytes with fibroblasts; actives raise or lower the signal;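 on AC50: MMP9 protein level quantified by ELISA in the co-culture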
In short: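 Human keratinocyte and foreskin fibroblast co-culture exposed to chemicals for 24 h; MMP9 biomarker measured by ELISA, bidirectional fitting relative to DMSO; cytotoxicity tracked by SRB total protein staining in parallel cultures.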

[4] = read-out: urokinase plasminogen activator (uPA), PLAU (gene 5328); experiment: BSK_KF3CT_uPA: BioMAP Diversity Plus: KF3CT Assay for urokinase plasminogen activator (uPA) Biomarker Activity (AID 2283075); conditions: primary human keratinocytes with fibroblasts; actives raise or lower the signal
In short: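 Primary human keratinocyte/foreskin fibroblast co-culture exposed to chemical; uPA measured by ELISA at 24 h. Bidirectional fit versus DMSO, with parallel SRB total-protein staining for cytotoxicity.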

CD40, CD40 (gene 958) = experiment: BSK_LPS_CD40: BioMAP Diversity Plus: LPS Assay for CD40 Biomarker Activity (AID 2283076); conditions: primary human HUVEC with PBMC; actives raise or lower the signal
In short: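 Primary human umbilical vein endothelial cells co-cultured with peripheral blood mononuclear cells, LPS-stimulated, were dosed with chemical and read 24 h later. CD40 levels were measured by ELISA and fitted bidirectionally against DMSO as negative control and baseline.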

[5] = read-out: E-selectin (Homo sapiens) (UniProt P16581); experiment: BSK_LPS_Eselectin: BioMAP Diversity Plus: LPS Assay for Eselectin Biomarker Activity (AID 2283077); conditions: primary human HUVEC with PBMC; actives raise or lower the signal
In short: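 Human umbilical vein endothelial cells co-cultured with peripheral blood mononuclear cells under LPS stimulation; E-selectin measured by ELISA 24 h after chemical dosing. Activity fitted bidirectionally against DMSO as negative control and baseline.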

[6] = read-out: Interleukin-8 (IL8), CXCL8 (gene 3576); experiment: BSK_LPS_IL8: BioMAP Diversity Plus: LPS Assay for Interleukin-8 (IL8) Biomarker Activity (AID 2283078); conditions: primary human HUVEC with PBMC; actives raise or lower the signal
In short: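 Human umbilical vein endothelial cells co-cultured with PBMC were stimulated with LPS; IL-8 levels were measured by ELISA 24 h after chemical dosing. Activity was fitted bidirectionally against DMSO as negative control and baseline.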

[7] = BSK_LPS_SRB: Viability Assessment in the BioMAP Diversity Plus: LPS Assay (AID 2283079); conditions: primary human HUVEC with PBMC;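 further: total protein by sulforhodamine B absorbance as a cytotoxicity measure; measured one day after compound addition; fitted in both directions against DMSO so loss or gain of signal counts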
In short: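 Human umbilical vein endothelial cells co-cultured with PBMC (LPS system) were dosed for 24 h. Total protein was stained with 0.1% sulforhodamine B after 10% TCA fixation, read at 560 nm, and fitted bidirectionally against DMSO baseline.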

[8] = read-out: Interleukin-1 alpha (IL1a), IL1A (gene 3552); experiment: BSK_LPS_IL1a: BioMAP Diversity Plus: LPS Assay for Interleukin-1 alpha (IL1a) Biomarker Activity (AID 2283080); conditions: primary human HUVEC with PBMC; actives raise or lower the signal
In short: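 Human umbilical vein endothelial cells co-cultured with peripheral blood mononuclear cells were LPS-stimulated and exposed to test chemicals for 24 h. IL-1 alpha was quantified by ELISA, with bidirectional curve fitting against DMSO as the negative control and baseline.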

[9] = BSK_LPS_PGE2: BioMAP Diversity Plus: LPS Assay for Prostaglandin E2 (PGE2) Biomarker Activity (AID 2283082); conditions: primary human HUVEC with PBMC; actives raise or lower the signal;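 on AC50: secreted prostaglandin E2 measured by ELISA in LPS-stimulated co-culture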
In short: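 HUVEC plus human PBMC co-culture stimulated with LPS; secreted PGE2 quantified by ELISA 24 h after chemical dosing. Activity fitted bidirectionally against DMSO baseline; parallel SRB staining (0.1% SRB after 10% TCA fixation, 560 nm) flags overt cytotoxicity.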

[10] = read-out: Tissue Factor, F3 (gene 2152); experiment: BSK_LPS_TissueFactor: BioMAP Diversity Plus: LPS Assay for Tissue Factor Biomarker Activity (AID 2283084); conditions: primary human HUVEC with PBMC; actives raise or lower the signal
In short: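 Human umbilical vein endothelial cells co-cultured with peripheral blood mononuclear cells were dosed and stimulated with LPS. Cell-surface CD142 was quantified by ELISA at 24 h. Activity was fitted bidirectionally against DMSO baseline.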

[11] = read-out: Tumor necrosis factor (Homo sapiens) (UniProt P01375); experiment: BSK_LPS_TNFa: BioMAP Diversity Plus: LPS Assay for Tumour Necrosis Factor alpha (TNFa) Biomarker Activity (AID 2283085); conditions: primary human HUVEC with PBMC; actives raise or lower the signal
In short: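 Human umbilical vein endothelial cells co-cultured with PBMC and stimulated with LPS. TNFa was measured by ELISA 24 h after chemical dosing, fitted bidirectionally relative to DMSO.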

[12] = read-out: Vascular cell adhesion molecule 1 (VCAM1), VCAM1 (gene 7412); experiment: BSK_LPS_VCAM1: BioMAP Diversity Plus: LPS Assay for Vascular cell adhesion molecule 1 (VCAM1) Biomarker Activity (AID 2283086); conditions: primary human HUVEC with PBMC; actives raise or lower the signal
In short: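 Human umbilical vein endothelial cells co-cultured with PBMC and stimulated with LPS; VCAM-1 measured by ELISA 24 h after dosing. Bidirectional curve fitting against DMSO baseline; cytotoxicity tracked in parallel by SRB total-protein staining.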

CD38, CD38 (gene 952) = experiment: BSK_SAg_CD38: BioMAP Diversity Plus: SAg Assay for CD38 Biomarker Activity (AID 2283087); conditions: primary human HUVEC with PBMC; actives raise or lower the signal
In short: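 Human HUVEC plus PBMC co-culture stimulated with superantigen; CD38 measured by ELISA 24 h after chemical dosing. Fluorescence read-out, bidirectional fit against DMSO; cytotoxicity tracked in parallel by SRB and Alamar Blue.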

CD69, CD69 (gene 969) = experiment: BSK_SAg_CD69: BioMAP Diversity Plus: SAg Assay for CD69 Biomarker Activity (AID 2283089); conditions: primary human HUVEC with PBMC; actives raise or lower the signal
In short: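 Endothelial/PBMC co-culture; chemical added; 24 h incubation; CD69 ELISA with fluorescence detection; bidirectional fit vs DMSO.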

[13] = read-out: Monocyte Chemoattractant Protein-1 (MCP1), CCL2 (gene 6347); experiment: BSK_SAg_MCP1: BioMAP Diversity Plus: SAg Assay for Monocyte Chemoattractant Protein-1 (MCP1) Biomarker Activity (AID 2283090); conditions: primary human HUVEC with PBMC; actives raise or lower the signal
In short: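 MCP-1 levels in the endothelial–PBMC SAg co-culture were quantified by ELISA at 24 h post-dosing; both increases and decreases versus DMSO scored. Cytotoxicity monitored by SRB total protein in parallel cultures.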

[14] = read-out: Monocyte Chemoattractant Protein-1 (MCP1), CCL2 (gene 6347); experiment: BSK_LPS_MCP1: BioMAP Diversity Plus: LPS Assay for Monocyte Chemoattractant Protein-1 (MCP1) Biomarker Activity (AID 2283081); conditions: primary human HUVEC with PBMC; actives raise or lower the signal;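 further: secreted MCP-1 protein quantified by ELISA in culture supernatant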
In short: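 HUVEC plus PBMC co-culture (human primary cells, LPS system) exposed to test chemical for 24 h; MCP-1 measured by ELISA. Bidirectional curve fitting against DMSO baseline; parallel SRB total-protein staining flags overt cytotoxicity.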

[15] = read-out: E-selectin (Homo sapiens) (UniProt P16581); experiment: BSK_SAg_Eselectin: BioMAP Diversity Plus: SAg Assay for Eselectin Biomarker Activity (AID 2283091); conditions: primary human HUVEC with PBMC; actives raise or lower the signal
In short: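 HUVEC co-cultured with PBMC, compound dosed then read at 24 h; E-selectin measured by ELISA. Activity fitted bidirectionally against DMSO as negative control and baseline.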

Measured: AC50

Sequence of E-selectin (Homo sapiens) (P16581 whole entry, looked up): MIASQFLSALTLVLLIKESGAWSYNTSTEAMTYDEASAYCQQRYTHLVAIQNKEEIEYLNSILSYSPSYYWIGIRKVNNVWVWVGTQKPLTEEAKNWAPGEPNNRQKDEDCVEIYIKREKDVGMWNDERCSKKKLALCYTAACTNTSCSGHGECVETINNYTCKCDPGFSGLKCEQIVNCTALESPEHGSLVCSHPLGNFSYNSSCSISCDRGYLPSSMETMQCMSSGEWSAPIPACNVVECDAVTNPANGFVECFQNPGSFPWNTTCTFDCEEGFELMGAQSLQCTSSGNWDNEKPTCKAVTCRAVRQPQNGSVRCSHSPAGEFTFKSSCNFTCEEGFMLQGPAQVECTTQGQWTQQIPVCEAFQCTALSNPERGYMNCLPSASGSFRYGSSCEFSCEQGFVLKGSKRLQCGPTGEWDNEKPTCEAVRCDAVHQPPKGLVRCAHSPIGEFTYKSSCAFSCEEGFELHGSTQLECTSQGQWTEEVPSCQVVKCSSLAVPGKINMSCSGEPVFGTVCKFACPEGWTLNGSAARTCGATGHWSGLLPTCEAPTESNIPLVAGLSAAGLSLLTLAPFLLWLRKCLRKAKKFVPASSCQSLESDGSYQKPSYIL
Sequence of Tumor necrosis factor (Homo sapiens) (P01375 whole entry, looked up): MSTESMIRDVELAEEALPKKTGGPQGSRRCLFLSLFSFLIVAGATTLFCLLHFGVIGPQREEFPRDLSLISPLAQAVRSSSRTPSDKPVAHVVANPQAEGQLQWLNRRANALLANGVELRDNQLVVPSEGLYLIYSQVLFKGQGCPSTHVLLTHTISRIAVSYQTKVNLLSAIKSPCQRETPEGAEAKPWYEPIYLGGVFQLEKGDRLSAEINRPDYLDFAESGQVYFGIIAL

O=C1c2ccccc2C(=O)c2c(O)ccc(O)c21
active: [9] 0.233 µM | [10] 3.52 µM | [11] 1.21 µM | CD38, CD38 (gene 952) 13.1 µM
not listed: [14] | [15]
inactive: all other assays above

CCC(C)c1cc([N+](=O)[O-])cc([N+](=O)[O-])c1OC(=O)OC(C)C (stereo not drawn)
active: [1] 20 µM | [3] 20 µM | [4] 20 µM | CD40, CD40 (gene 958) 7.3 µM | [5] 15 µM | [6] 29.7 µM | [14] 14.3 µM | [9] 5.42 µM | [10] 16.2 µM | [11] 31.8 µM | [12] 16.8 µM | CD38, CD38 (gene 952) 10.8 µM | [13] 12.2 µM
inactive: [2]

C=C(C)[C@H]1CC=C(C)C(=O)C1
not listed: [7] | CD69, CD69 (gene 969) | [14] | [15]
inactive: all other assays above

CC(=O)C1(C)CC2=C(CCCC2(C)C)CC1C (stereo not drawn)
inactive: [1] | [9] | [11]
active: [2] 10.3 µM | [3] 10.9 µM | [4] 11.6 µM | CD40, CD40 (gene 958) 6.43 µM | [5] 9.47 µM | [6] 10.1 µM | [8] 5.8 µM | [10] 10.1 µM | [12] 13 µM | CD38, CD38 (gene 952) 33 µM | [13] 23.6 µM | [15] 15.5 µM

O=C1OC2(c3ccccc31)c1ccc(O)c(Br)c1Oc1c2ccc(O)c1Br
active: [1] 4.66 µM | [2] 20 µM | CD40, CD40 (gene 958) 20 µM | [5] 24.5 µM | [14] 20 µM | [9] 11.1 µM | [10] 20 µM | [12] 20 µM | CD38, CD38 (gene 952) 20 µM | [13] 20 µM
inactive: [3] | [4] | [6] | [11]
